This is an account of results in ChEMBL document CHEMBL4513216, “Probing the Open Global Health Chemical Diversity Library for Multistage-Active Starting Points for Next-Generation Antimalarials” (ACS Infect Dis, 2020).

The whole screen tested about 65,000 compounds, of which about 2,100 (3.2%) showed an effect of 50% or more. The median lay at about -52%. What follows is part of a selection rich in strong results, with near analogues and random picks from the rest.

The assay has as its system Plasmodium falciparum. Briefly: Screen against P. falciparum Asexual Blood Stage (ABS), at 5uM. It counts as functional, Dd2. The conditions noted are these: tested at 5 uM.
Regarding `Cc1cccc(-c2ccc(C(=O)N3CCSCC3)c(=O)[nH]2)c1`, the INHIBITION is reported as -14.2%. Under `CO[C@H]1CN(Cc2c(C)ccc3ncccc23)CC[C@H]1N` stands 67.2%; under `Cc1ccc(S(=O)(=O)NCC2(O)CCOc3ccccc32)s1` (stereo not drawn), -36.2%; under `Cc1c(C)n(Cc2ccccn2)c2nc3c(c(N)c12)CCCCC3`, 23.7%. To `CS(=O)(=O)N1CC[C@H]2O[C@H](C(=O)NCCc3ccccn3)CC[C@H]21` belongs -48.2%.

Consider `Cc1cccc(CN2CCC3(CCCN(C(=O)N(C)C)C3)C2=O)n1` (stereo not drawn), for which the INHIBITION is listed as -86.4%.

In the case of `CNCC(=O)N1CCC(c2ccnc(Nc3ccc(C)cn3)n2)C1` (stereo not drawn), the INHIBITION is reported as -163%. Under `Cc1cc(C)n(C2CN(CC(O)c3ccc4c(c3)OCO4)C2)n1` (stereo not drawn) stands 43.5%; under `CCn1ccnc1CN1CCN(C(C)C(=O)NC2CCCCC2)CC1` (stereo not drawn), -83.4%. For `COc1ccc(CN(Cc2ccsc2)CC2CCCO2)cn1` (stereo not drawn), the INHIBITION is recorded as -101%. To `Cc1cc(N2CCC(Cc3ccccc3)CC2)nc(-c2ccncc2)n1` belongs -64.9%; to `COc1ccc(CN2CCCCC2c2n[nH]cc2-c2cc(C)no2)cc1` (stereo not drawn), 35.5%; to `CCn1cc(CNCC(c2ccc(Cl)cc2)n2cccn2)cn1` (stereo not drawn), 60.8%.

With `Cc1ccnc(N2CCC(OCCN3CCCCC3)C2)n1` (stereo not drawn), the INHIBITION was -83.8%.

Consider `O=C([C@@H]1Cc2[nH]cnc2CN1C(=O)NC1CCCCC1)N1CCCC1`, for which the INHIBITION is listed as -56.1%. Under `CN1[C@@H](C(=O)NCC2CC2)C[C@H]2CN(Cc3cccc(C#N)c3)C[C@H]21` stands 27.2%; under `O=C(c1cc(Cl)ccc1OC1CCN(C2CCCC2)CC1)N1CCCO1`, 53.5%; under `Cc1n[nH]cc1CNCC1(c2cccc(F)c2)CCOCC1`, 26.9%.

For `Fc1ccc(CN2CCCC3(CCN(Cc4ncc[nH]4)C3)C2)cc1F` (stereo not drawn), the INHIBITION amounted to 60.9%. To `COc1ccc(NC2(C(=O)N3CCCn4cncc4C3)CCCC2)cc1` belongs 45%.

For the compound `CC(C)c1noc(CN(Cc2ccccc2)C2CC2)n1`, the INHIBITION turned out to be -119%. Under `CCOC(=O)N1CCN(c2nc(NC3CC3)c3ccccc3n2)CC1` stands 4.86%; under `c1ccc2sc(N3CCC4(CCCN4Cc4ncc[nH]4)CC3)nc2c1`, 20.4%. `NCC(=O)N1CCCC1c1nccnc1Nc1ncccn1` (stereo not drawn): the INHIBITION is on record as -91.6%. Consider `CCN1CCN(C)C(=O)C12CCN(Cc1ccsc1)CC2`, for which the INHIBITION is recorded as -35.5%. Take `CC(NC(=O)NCCCN(C)S(C)(=O)=O)c1ccc(Cl)cc1` (stereo not drawn): the INHIBITION stood at -42.6%. `CCN(CC1CCOC1)S(=O)(=O)Cc1cc(Cl)ccc1OC` (stereo not drawn): the INHIBITION turned out to be 59.1%. For the compound `COc1ccc(CNCC2CC2)cc1F`, the INHIBITION was -75.5%. Consider `Cc1ccccc1CN1CCC(c2nn(CCN)c3nccnc23)C1` (stereo not drawn), for which the INHIBITION was determined as 60.9%. Under `CC(C)(C)C(=O)N1CCC2(CNS(=O)(=O)c3cnccc3O2)C1` (stereo not drawn) stands -18.2%; under `CO[C@H]1CN(C(C)C)C[C@@H]1NC(=O)c1cc(COc2ccccc2)[nH]n1`, 57.2%.

Take `COCCc1noc(C2CCCN(c3ncnc4c3CCC4)C2)n1` (stereo not drawn): the INHIBITION is listed as -100%. To `COc1ccccc1S(=O)(=O)N1CC(N(C)C)Cc2ccccc21` (stereo not drawn) belongs 64.1%; to `CCc1nccn1-c1nccnc1C1CCN(C(=O)COC)CC1`, -25.8%; to `CN1CCN(C(=O)c2occc2CN2C(=O)Cc3ccccc32)CC1`, 54.3%. Under `O=C(c1occc1CN1C(=O)Cc2ccccc21)N1CCCCCC1` stands 3.14%; under `O=C1CN(c2ccc(CNC(=O)Nc3nnc(C4CC4)s3)cc2)CCN1`, -5.48%; under `Cc1nn(CCO)c(C)c1CNC1CCOc2ccccc21` (stereo not drawn), -36%. Under `Cc1nc(-c2c(C)noc2C)cc(C2CCN(CC(=O)N(C)C)CC2)n1` stands -74%; under `COc1ccc(CN2C[C@H]3CN(c4ccsc4)C(=O)[C@H]3C2)cc1`, -68.6%.

For `N#Cc1cccc(CN2C(=O)C3(CCNCC3)Nc3ccccc32)c1`, the INHIBITION was 67.9%. For the compound `O=C1NCCN1C1CCN(Cc2nc(-c3ccsc3)no2)CC1`, the INHIBITION is listed as -14.4%. To `O=C1NCC2CN(Cc3ccccc3OCc3ccccn3)CCN12` (stereo not drawn) belongs -16.2%. To `Cc1cccc(C2(C(=O)NCC3CN(C)CCO3)CC2)c1` (stereo not drawn) belongs 0.579%.

As for `CN(Cc1ccccc1)C(=O)CCN1C[C@H](C2CC2)[C@@H](N(C)C)C1`, the INHIBITION is on record as 51.9%. As for `COc1ccc(CNCCc2cc(F)cc3c2OCOC3)cc1O`, the INHIBITION is 37%.

Consider `CCOC(=O)C1CCN(C(=O)CN2CCCC2c2ccsc2)CC1` (stereo not drawn), for which the INHIBITION was determined as 50.9%.

Consider `CC(=O)N1CC[C@@]2(O)CCCC[C@H]2[C@@H]1c1ccc2c(c1)OCO2`, for which the INHIBITION is -87.3%. Regarding `CN1CCOC(CNCc2ccccc2OCc2ccccn2)C1` (stereo not drawn), the INHIBITION worked out at 67.7%.

`COc1ncccc1CNC(=O)c1ccco1`: the INHIBITION is -16.5%. To `c1cnc(-c2nc(CN3CCCC(N4CCCC4)C3)cs2)nc1` (stereo not drawn) belongs 51.7%; to `COCCCNC(=O)Cc1nc(-c2ccncc2)n[nH]1`, -95.8%; to `CCCN1CCc2nc(N3CCOCC3)nc(NC(C)C)c2C1`, -33.6%. Under `CNC(=O)c1cn2cc(-c3cccc(Cl)c3)n(CC3CC3)c(=O)c2n1` stands 19.5%. Under `CN(C)c1ncnc2c1CCN(CC1CCOCC1)CC2` stands -55.1%.

Take `Cc1cc(C[C@@H]2CCC[C@H]2NCc2cccc(F)c2F)on1`: the INHIBITION stood at -58.5%. As to `O=C(NCc1cc[nH]n1)NCC(O)c1ccc(F)cc1` (stereo not drawn), the INHIBITION is 3.65%.

As to `NC(=O)c1cc(C2CCCN(CCCOc3ccc(F)cc3)C2)n[nH]1` (stereo not drawn), the INHIBITION is recorded as -96.5%. To `Clc1cccc(C(CNCc2cccnc2)N2CCOCC2)c1` (stereo not drawn) belongs 56.9%; to `CCCNC(=O)c1cccc(CNCc2csc(C(C)C)n2)c1`, -48.2%. Under `CC(C)(C)CN1CCCC12Cc1ccccc1CNC2=O` (stereo not drawn) stands 2.53%; under `Cc1nccc(NCc2cncc3c2CCN(S(C)(=O)=O)C3)n1`, -102%.

For `COc1ccc(NC(=O)c2nc3ccccc3n(C)c2=O)cc1OC`, the INHIBITION is -33.5%. For the compound `CC(C)Cn1cncc1CNC(=O)c1cccc(CC2CCNCC2)c1`, the INHIBITION is -83.2%.

For the compound `COc1cc2c(cc1CN1CCCCC1CN1CCOCC1)CCC2` (stereo not drawn), the INHIBITION is given as 65.9%. To `CC(C)N(C)Cc1cncc2c1CCN(C(=O)c1ccccc1F)C2` belongs -44.1%; to `O=C(NCCN1CCC(c2cccs2)CC1)c1ccc(F)cc1Cl`, -19.5%; to `O=C(Nc1cccnc1)NC1CCN(c2ccccc2OC(F)F)C1` (stereo not drawn), 16%.

Consider `c1ccc(-c2noc(CCCN3CCCC3Cn3cccn3)n2)cc1` (stereo not drawn), for which the INHIBITION is on record as 31.8%. To `Cc1ccc(CN2C(=O)CCC23CCC(NCC2CCOC2)CC3)cc1` (stereo not drawn) belongs -1.23%. With `Cc1nc(CN2CCCC2Cn2cccn2)nc2ccccc12` (stereo not drawn), the INHIBITION stood at 55.5%. To `Oc1ccc2oc3c(c2c1CN1CCOCC1)CCCC3` belongs 19.1%. In the case of `Fc1ccc(Nc2ccc(C3CCN(Cc4ncc[nH]4)CC3)nc2)nc1`, the INHIBITION was 63.1%. To `CS(=O)(=O)N1CCC2(CCN(C(=O)c3cccnc3)CC2)C1` belongs -35.5%. Under `CN(C)CC(C)(O)CNC(=O)Nc1sc2ccccc2c1Cl` (stereo not drawn) stands 63.2%; under `Cn1cccc1C(=O)N1CCO[C@H]2[C@H](OCc3cccnc3)CC[C@@H]21`, -57.2%; under `CCC1CN(C(=O)NCc2cccnc2-n2cccn2)CCO1` (stereo not drawn), -88.4%.

As to `Cc1nc(CNC(=O)Nc2ccc(N(C)C)nc2)sc1C`, the INHIBITION is listed as -121%.

`CN(C(=O)Cn1nc(-c2ccccc2)ccc1=O)C1CCS(=O)(=O)C1` (stereo not drawn): the INHIBITION is given as -30.2%. Under `COc1cn(CC(N)=O)c(CSc2nccc(C)n2)cc1=O` stands -34.1%; under `Cc1cc(C(=O)NCc2ccnc(N3CCOCC3)c2)c(C)s1`, 50.6%; under `CCc1ccc(CN2CCC(CNS(=O)(=O)C3CC3)C2)nc1` (stereo not drawn), 19.1%.

Consider `N#CCCN(C(=O)CN1CCCC1c1ccsc1)c1ccccc1` (stereo not drawn), for which the INHIBITION was 1.81%. To `Cc1nc[nH]c1CN1CCCN(c2nc3ccccc3s2)CC1` belongs 54.8%; to `OC1(CNCCN2CCc3ccccc32)CNCCOC1` (stereo not drawn), -0.439%. Under `O=C(c1ccc(Cl)cc1)N1CCn2c(nn(-c3cccc(Cl)c3)c2=O)C1` stands -1.25%; under `CC(C)n1c(=O)c2sccc2n(CC(=O)Nc2ccccc2)c1=O`, -27.6%; under `O=C(N[C@]12CC1CN(C(=O)c1ccco1)C2)c1ccco1` (stereo partly drawn), 37.7%. Regarding `CC1(C)CN=C(N2CCN(CCCN3CCOCC3)CC2)S1`, the INHIBITION was -67.2%.

`NC(=O)c1cc2c(nc1Oc1cccc(CN3CCCC3)c1F)CCC2`: the INHIBITION is recorded as -10.3%. Turning to `O=C(CN1C=Nc2ccccc2S1(=O)=O)NCCCc1ccccc1`, the INHIBITION is reported as -115%. Under `Cc1nc(C)n(CC2CCCN2Cc2ncc(C(C)(C)C)o2)n1` (stereo not drawn) stands 61.9%.

Regarding `O=c1ccc(-c2cccs2)nn1CN1CCN(c2ccccn2)CC1`, the INHIBITION is -115%. Under `Cc1cc(N(Cc2ccccc2F)C2CC2)n2nc(C(F)(F)F)nc2n1` stands 4%; under `c1cnnc(N2CCCC2CNCc2csc(-c3ccco3)n2)c1` (stereo not drawn), 41.4%; under `COc1ccccc1C1(CNc2ccc(C(=O)N(C)C)cn2)CC1`, -70.8%.

As for `Cc1nn(C)c2c(NCc3ccc(F)cc3)nc(C3CC3)nc12`, the INHIBITION is 40.3%. Under `CN(C)CC1(O)CCCN(C(=O)Cc2ccc(Cl)c(Cl)c2)C1` (stereo not drawn) stands 58.9%; under `N#Cc1ccc(C(=O)N2CCn3cc(CN4CCCCC4)nc3C2)cc1`, -96.9%.

In the case of `CCc1nc2c(c(C)c(C)n2Cc2cccnc2)c(N)c1C`, the INHIBITION is given as 20.4%. To `c1ccc(CCNC2CCc3ncnn3C2)nc1` (stereo not drawn) belongs -209%; to `CN(Cc1noc(C2CC2)n1)C1CCN(Cc2cccc(F)c2F)C1` (stereo not drawn), 26.6%. To `Cc1cc(C(=O)N2CCc3nc(N4CCOCC4)nc(C)c3C2)c(C)o1` belongs -39.6%; to `Cn1cnc2c(N3CCCC3)nc(C3CCN(CC4CC4)CC3)cc21`, 68.8%. As to `O=C(NCc1cccnc1)[C@H]1CC[C@@H]2[C@@H](CCN2c2ncccn2)O1`, the INHIBITION is recorded as 41.4%. Under `CC(C)NC(=O)NCC1(COc2cnccn2)C[C@@H](O)[C@@H](O)C1` (stereo partly drawn) stands -54.9%.

As for `O=C(c1cccc(Cn2ccnc2)c1)N1CCCC(n2cccn2)C1` (stereo not drawn), the INHIBITION stood at 61.4%. To `CN1CCCC(CCCc2cccnc2)(C(N)=O)C1` (stereo not drawn) belongs -103%.
